This is a sample that favours compounds with a hit; in the whole collection about 6.2% have one here.
KinaseGlo FLuc: Counterscreen for Luciferase (Kinase-Glo TM) Inhibition. Luciferin 4-monooxygenase (Photuris pensylvanica), Q27757. Kinase-Glo luciferase, ATP luminescence, 8 min. Potency, µM (titrated, usually from 38.3 µM), without a hit: at the highest dose activity change, negative = inhibition, most hits filed as inhibitors. 0.28% of 200,000 active; also: nearly all actives have a fitted effect of over 60% in size
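Compound is pinned into ATP-containing buffer (10 uM ATP, imidazole pH 7.2, 7 mM MgCl2). Kinase-Glo luciferase reagent is then added. Light output is recorded following an 8-min room-temperature incubation.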
RORgamma inh: qHTS for inhibitors of ROR gamma transcriptional activity. Drosophila S2 Gal4-RORgamma UAS-luciferase reporter, 20 h. Potency, µM (highest dose often 53.6 µM), for inactives: at the top dose activity change, negative = inhibition, usual class: inhibitors. 5.4% of 310,000 active. AID 2551, 2010; also: nearly all actives have a fitted effect of over 60% in size
Target sequence (P51450 whole entry, looked up, the tested form may be a part): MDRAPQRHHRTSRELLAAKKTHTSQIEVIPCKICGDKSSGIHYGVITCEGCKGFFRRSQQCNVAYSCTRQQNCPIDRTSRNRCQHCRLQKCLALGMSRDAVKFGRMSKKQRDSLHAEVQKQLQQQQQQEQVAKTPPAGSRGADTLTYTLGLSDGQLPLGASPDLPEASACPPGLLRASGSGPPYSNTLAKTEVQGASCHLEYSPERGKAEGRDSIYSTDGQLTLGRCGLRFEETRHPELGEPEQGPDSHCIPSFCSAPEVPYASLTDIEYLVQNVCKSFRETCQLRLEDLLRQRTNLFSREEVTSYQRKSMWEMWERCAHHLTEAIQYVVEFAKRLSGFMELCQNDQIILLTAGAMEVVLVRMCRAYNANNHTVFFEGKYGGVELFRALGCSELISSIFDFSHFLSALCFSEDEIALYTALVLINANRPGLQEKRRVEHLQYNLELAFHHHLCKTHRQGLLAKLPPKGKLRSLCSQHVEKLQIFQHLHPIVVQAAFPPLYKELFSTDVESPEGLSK
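Drosophila S2 cells stably expressing Gal4-DBD/mouse RORγ fusion under metallothionein promoter plus UAS-luciferase; compound 1 h, then 700 uM CuSO4 induction for 20 h at ambient temperature; inhibition read as reduced luminescence.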
VP16 counter: VP16 counterscreen qHTS for inhibitors of ROR gamma transcriptional activity; Drosophila S2 Gal4-VP16 UAS-luciferase, luminescence, 20 h; 3.5% of 310,000 active; Potency, µM (highest dose often 53.6 µM), for the others: at the top dose activity, negative = inhibition, hits mostly inhibitors;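 also: Gal4-VP16 expression switched on by copper sulfate through the metallothionein promoter; nearly all actives have a fitted effect of over 50% in size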
An asterisk follows results filed as active; [ ] = remark or other dose. Calls follow the shape of the dose curve; as a rule, active = well fitted curve in the direction sought with a large enough effect; inconclusive = small, poorly fitted or top-dose-only effect, or another doubt; inactive = no such curve, though single readings can be large; an effect the other way counts as inactive or inconclusive. % is scaled to controls: 0 for no effect and ±100 for the full control effect; potency is read from the fitted curve at half-maximal effect.

Screening Cc1c(NC(=O)/C(C#N)=C/C2CC=CCC2)c(=O)n(-c2ccccc2)n1C (stereo not given) returned KinaseGlo FLuc -1%, RORgamma inh -10% and VP16 counter -1%.
`Cc1cccc(NC(=O)C(=O)NCCc2c[nH]c3ccccc23)c1C` gave KinaseGlo FLuc 1%, RORgamma inh 15% and VP16 counter -8%.
`CCc1ccc(/C=C2\SC(=S)N(CCCC(=O)Nc3ccccc3C(=O)O)C2=O)cc1` gave RORgamma inh 5µM* and VP16 counter 20µM*.
For Cc1ccccc1OCC(=O)N/N=C/c1cn(C)c2ccccc12 the results were RORgamma inh inconclusive and VP16 counter -10%.
`CCc1ccc(NC(=O)CCCN2C(=S)NC(C)(C)CC2C)cc1` (stereo not given) gave KinaseGlo FLuc 0%, RORgamma inh 4.5µM* and VP16 counter inconclusive.
`CC(=O)c1c(N2CCOCC2)[nH]c(-c2ccccc2)nc1=S` gave KinaseGlo FLuc -1%, RORgamma inh 1.1µM* and VP16 counter 5µM*.
`CCOC(=O)c1ccc(NC(=S)NCCc2ccccc2F)cc1` gave KinaseGlo FLuc -2%, RORgamma inh 3.5µM* and VP16 counter inconclusive.
Screening CC(C)C[C@H](NC(=O)c1[nH]cnc1C(=O)N[C@@H](Cc1ccccc1)C(=O)OCc1ccccc1)C(=O)OC(C)(C)C returned RORgamma inh 5.6µM* and VP16 counter 16µM*.
`COc1ccc2c(c1)C(=O)[C@H](OC(=O)N[C@H]1CCCc3ccccc31)[C@@H](c1ccc(OC)c(Br)c1)O2` gave KinaseGlo FLuc -4%, RORgamma inh -3% and VP16 counter 2%.
Cc1ccc(-c2nn(-c3ccccc3)cc2CN(C)C(=O)CCC(=O)O)cc1C was read as KinaseGlo FLuc -1%, RORgamma inh inconclusive and VP16 counter 17%.
FC(F)(F)c1nnc2n1N=C(c1cccs1)CS2 was read as KinaseGlo FLuc 0%, RORgamma inh 3% and VP16 counter 1%.
Screening CCOC(=O)C1=C(C)NC(=S)NC1c1cc(C)sc1C (stereo not given) returned KinaseGlo FLuc -2%, RORgamma inh 0% and VP16 counter -3%.
Cc1c(Cl)cccc1NC(=S)N(Cc1cccs1)C1CCCC1 was read as KinaseGlo FLuc -1%, RORgamma inh 11µM* and VP16 counter inconclusive.
For O=C(NCc1ccncc1)C(=O)Nc1nc(C23CC4CC(CC(C4)C2)C3)cs1 the results were KinaseGlo FLuc 1%, RORgamma inh -6%[10 µM] and VP16 counter -22%.
For CCN(Cc1ccccc1)C(=O)CCCOc1ccccc1 the results were KinaseGlo FLuc -5%, RORgamma inh inconclusive and VP16 counter 3%.
`O=C(Nc1nnc(-c2ccc(Cl)s2)o1)C1CC1` gave KinaseGlo FLuc 3%, RORgamma inh -2% and VP16 counter -7%.
For Cc1cc(C)cc(SCc2noc(C(=O)NC(C)C)c2C(=O)O)c1 the results were KinaseGlo FLuc 2%, RORgamma inh inconclusive and VP16 counter inconclusive.
`CCN(CC)c1ccc(/C=N/n2c(-c3ccccc3Br)n[nH]c2=S)cc1` gave RORgamma inh 1µM* and VP16 counter -4%.
`Cn1c(NC(=O)Cc2cccc3ccccc23)cc(=O)n(C)c1=O` gave KinaseGlo FLuc 3%, RORgamma inh 15% and VP16 counter 2%.
`CCOC(=O)c1cccc(C(=O)Nc2nc3ccc(OC)cc3s2)n1` gave KinaseGlo FLuc -2%, RORgamma inh 11µM* and VP16 counter inconclusive.
Screening Cc1cccc(-n2c(-c3ccncc3)n[nH]c2=S)c1 returned KinaseGlo FLuc -2%, RORgamma inh inconclusive and VP16 counter -21%.
For COC(=O)[C@H](Cc1ccccc1)NC(=O)O[C@@H]1C(=O)c2ccc(OC)cc2O[C@H]1c1cccc(C(F)(F)F)c1 the results were KinaseGlo FLuc 1%, RORgamma inh -11% and VP16 counter -6%.
Cc1cc(NC(=O)c2ccc3c(c2)OCCO3)no1 was read as KinaseGlo FLuc -14%, RORgamma inh 10µM* and VP16 counter 7.1µM*.
O=C(CSc1n[nH]c(-c2ccccn2)n1)Nc1ccccc1F was read as RORgamma inh 3.5µM* and VP16 counter 5µM*.
`CCOc1ccc(-c2[nH]ncc2Oc2ccccc2OCC)c(O)c1` gave KinaseGlo FLuc 1%, RORgamma inh 10µM* and VP16 counter inconclusive.
`COc1ccc(-n2c(CNC(=O)c3cccs3)n[nH]c2=S)cc1` gave KinaseGlo FLuc 1%, RORgamma inh 3% and VP16 counter 3%.
Cc1nn(C)c(C)c1/C=C(/C(=O)C(C)(C)C)n1cncn1 was read as RORgamma inh -12% and VP16 counter -10%.
CC(C)(C)[C@@H](O)C(Cc1ccc(Cl)cc1)n1cncn1 (stereo not given in full) was read as RORgamma inh -4% and VP16 counter 1%.
Screening Cc1cccc(-c2cccc(-c3cc(=O)oc4cc5c(cc34)OCO5)c2)c1 returned KinaseGlo FLuc 1%[39.9 µM], RORgamma inh 15% and VP16 counter -8%.
For COc1ccc(-c2ccc(SCC(=O)NC3CCCC3)nn2)cc1OC the results were RORgamma inh -6% and VP16 counter 4%.
`Cc1cccc(C)c1OCC(=O)Nc1ccncc1` gave RORgamma inh -32%[1.91 µM] and VP16 counter -28%.
Screening C[C@@H]1CC[C@H](O)/C=C/C(=O)O[C@H](C)CC[C@H](O)/C=C/C(=O)O1 returned RORgamma inh inconclusive and VP16 counter 6.3µM*.
Screening Cc1[nH]n(-c2ccccc2)c(=O)c1C=Nc1cnc2ccccc2c1 returned KinaseGlo FLuc -4%, RORgamma inh -41% and VP16 counter -10%.
`CCOC(=O)[C@@H]1[C@H]2COc3ccc(Br)cc3[C@@H]2N2C(=O)N(c3ccccc3)C(=O)[C@@]12C` gave RORgamma inh 10µM* and VP16 counter 6%.
COc1ccc(C2/C=C\CN(C(=O)C3CCCCC3)C(C)C(=O)N2Cc2ccc(F)cc2)cc1 (stereo not given) was read as RORgamma inh inconclusive and VP16 counter -17%.
Screening CN(C)CCCCl returned RORgamma inh 4% and VP16 counter -4%.
`CN1CCC(=NNC(=O)c2cc(-c3ccc(Cl)cc3)n[nH]2)CC1` gave RORgamma inh 23% and VP16 counter -2%.
COc1ccccc1CNC(=O)C1CCN(S(=O)(=O)c2ccc3c(c2)CC(C)N3C(C)=O)CC1 (stereo not given) was read as RORgamma inh 0% and VP16 counter -4%.
COc1cccc(C(=O)NC(c2ccccc2)C2CCCC2)c1 (stereo not given) was read as KinaseGlo FLuc 2%, RORgamma inh 3% and VP16 counter -6%.
Screening CC(=O)c1c(O)c2ccccc2n(C)c1=O returned KinaseGlo FLuc 0%, RORgamma inh -34% and VP16 counter -2%.
For O=S(=O)(Nc1ccc(O)c(Sc2nc3ccccc3s2)c1)c1ccc(Cl)cc1 the results were RORgamma inh 3% and VP16 counter 2%.
CCN(CC)CCn1c2ccccc2c2cnc(N)c(C#N)c21 was read as RORgamma inh 0.18µM* and VP16 counter -63%.
`CN(c1ccccc1)S(=O)(=O)c1cccc(NC(=O)CSc2nnc(N)s2)c1` gave KinaseGlo FLuc -6%, RORgamma inh inconclusive and VP16 counter inconclusive.
